From PubChem BioAssay AID1508600 (Functional Genomics Laboratory (NCATS/FGL), 2020)
Out of some 53,000 sequences screened, about 3,700 (7%) were called active. The entries come from a sample that favours actives as a whole. Unmarked numbers belong to inactive results.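 The calls were made as follows: active = gene knockdowns whose robust z-score for IL-1 alpha signal is at least 2 or at most -2, so actives lie on both sides; inactive = the rest.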

Assay: Components of the Cytosolic LPS Sensing Pathway: Gene Identification via Genome-wide siRNA Screen;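 also: robust z of the log signal after scaling to non-targeting control siRNA wells of the plate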
Conditions: RAW264.7 macrophages, IL-1a HTRF, actives lie on both sides, screened at 100 nM (by protocol), cells primed 5 h with Pam3CSK4 first
Procedure, shortened: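 Cells (RAW264.7, 1×10^4 per well) were transfected with siRNA at 100 nM and cultured 48h at 37 degrees C. Pam3CSK4 was added for 5 hours; LipidA transfection followed for 24 hour. IL-1a was then measured by HTRF.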

Sequence | z-score
AAACUUGGCGUAUCAGGAATT against Gm3696 | -1.45
GCUGGUUAGACCCUUCCAATT against Hnf4g | 3.56 (active)
GGAAAGAAGCAACCACUUCTT against 4833439L19Rik | 0.403
CGCAGAGAGUAGAAAAUUGTT against Pdia5 | -0.428
GGAUCCAAGGUGAAAAUAUTT against Fam131a | -2.25 (active)
GCAUCAGGCCCGUUCAGAATT against Ddx4 | 3.23 (active)
CCAUACAGAUCGCACCCUGTT against Txndc15 | -2.15 (active)
GAGGGAUAUGUGAAGCCUCTT against Mospd3 | -0.806
CCAGUUUGCACAAGUUUUCTT against Fyco1 | 1.94
GCUAAUUCCCUGGCCUCAATT against Tro | -0.627
GGAGCUGUUUUUCCACUCCTT against Phlda2 | -0.337
GCCAUGUGAUCGAAUCCAGTT against Clip2 | -0.0773
GGAUAGAGUUAAUGAAAAGTT against Poc5 | 0.827
GCUUUAGAACAGAGGGUUATT against Scd4 | 0.989
GGAAGUGCUGCACAUACUATT against Bnc2 | -0.525
GGAUAUGACUAGGUGAAUUTT against Ebf3 | -1.04
GCUUUUAGGCCUCCAAAAGTT against Lmnb2 | 1.15
GGGACCGUGAAGAAAAUUUTT against Tmed11 | -0.926
AGUGAACAUCGAUCGCAUGTT against Gng8 | 0.937
CCCACUCUUUGUGUACUGATT against Olfr262 | -2.1 (active)
CCAUUAUGGACAAUAAGAGTT against Rnf8 | 0.396
GGCAUCACAGAAGGUUUAUTT against Rock2 | 4.17 (active)

Sequence | z-score
GCACGUAUGCUCUUUCUCATT against Pigw | -2.52 (active)
GAAAACUCAAACAGCAUAUTT against Vmn1r216 | 0.833
GGCCUUACUCUUAAGUUCUTT against Brf1 | 3.7 (active)
GGAGAUGGCUAUAUUCUGATT against Lipa | 0.0668
GGCUUGCAUAUCUAUUGGATT against Map2k6 | 2.61 (active)
GGCAUAAGAAAAUGGACCCTT against Fhit | 2.04 (active)
CCUGAUUGUCACUCCUUUUTT against Pde4b | 0.753
GGACAUCGUGCUCUAUCUCTT against Nrarp | -1.07
CCUACGCCAAGCAGUAUGATT against Mcm3 | 0.286
GGGAAAGGAAGUUGUUUUGTT against Epha2 | 0.878
GGCUGGAGAAGUAAUGAUATT against Sp100 | 0.62
GCCUUACAAUUUGUUCUACTT against Dsc1 | 1
GGUGUGUGGUUUUUAAUAATT against Abhd3 | -0.692
GCCUUCUGAUUCAUUUUCUTT against Naa38 | 0.525
GGUGUCAAGAAGAAUGUCCTT against Megf11 | 3.2 (active)
CCCGACCACGUGUUUAUUGTT against Tnfsf12 | -1.68
GUUUGUCUAGCUUCAGAUGTT against Rims4 | 1.78
CCAAAAAGAUUUGGAUCUCTT against Nr2f6 | 0.142
GGAAUGAGUUAGAAUAGCGTT against BC004004 | -0.923
GCUUGUUAAAAUUGGAAAGTT against Kif11 | -1.47
GGACAUUCUGCUACACAAGTT against Bsx | 2.63 (active)
GGCAUCAAGUGACUUAUAATT against Zfp772 | 2.47 (active)

Sequence | z-score
GGUGGUAAAUCGAAUUGUUTT against Tmem185b | -0.171
GGACGGUGACCUGUAUGAUTT against Cpxm1 | -2.4 (active)
GCUGUUAGACCUCUUGAUUTT against Olfr1164 | 0.0632
GCUCAGAGACAAGCAACUGTT against Kcnk7 | 0.247
CCGCAUGGAGCAUCUAAUATT against Tuft1 | 0.04
GCGAUCAGUACUGAAGGAATT against Siglecf | -1.27
GGAGGAACAAUCAUCUAUATT against Ripk2 | 1.1
GCUUCAGUGGCUACUCUUGTT against H2-M2 | 0.63
CCAAGAUUCGGUUUUGCUUTT against Trerf1 | -0.33
GGUAUCUACACCAAACUUATT against Klk1b5 | 0.685
GGGACAUUUCCAUCCUUUUTT against Prdx6b | -1.28
GGAAAUCACUGGUUUUCAATT against Asah2 | 2.88 (active)
GGAAGAAACUGGAAAGAUUTT against Ankrd23 | -1.01
GCAGGUGAAAAGCAAUCCUTT against Prss27 | 1.03
GCGAAAUCAACAGUCAAUUTT against Ep300 | 0.458
GGAUAUUGUCUUUGUAGAATT against Kap | -0.565
GCUCUGCAUGACCUUACCUTT against Ugt2b1 | 0.245
GGACAACAAGAUCAGGACCTT against Akap4 | 0.535
GGCCUGGGAAGUGAACAAATT against Faah | -0.721
GGAAAAGACAUCAGAUGAATT against Mrpl1 | 0.233
GCGACCAGGACCGCGUCAATT against Sox3 | -1.07
GGGUCAUUGGUAGCAACGATT against Oas1g | -2.9 (active)

Sequence | z-score
CCGUGGGAUUUAAGAUAUCTT against Rab34 | -0.931
CCAUCUAUUACGGAACGGGTT against Olfr324 | 1.36
GGUAGCUGUGAUAAAGCAUTT against Pcbd1 | -1.81
GGCGGAGAGGAAAUCUAUGTT against Mycs | 1.4
CCCAUGGUCACUUAUAUAUTT against Jarid2 | 0.109
GGAAUUAGAGACUGCGGAATT against Zfp821 | 0.422
GGCCUUGUAUCUCUUUACATT against Hdgf | 0.425
GCCAGUGUUAUCCAGGACUTT against Cggbp1 | 1.35
GCGCAAUACGUGGGUUUGUTT against Shisal2b | 0.254
GGCUUGAAUAUUAAAGUGATT against Arhgef19 | -0.505
GGAGAAAGCCUUCCAAUUUTT against Kel | -0.273
CCCAAAACGGUAGCUUAAGTT against Rcc1 | -0.0143
CCAGAGGUCUCUAUUAAGATT against Cad | -0.0939
GGCCAUGUUCCACACAUUATT against Grm1 | 1.49
GGCAAUGGAAGUUGGAACATT against Ptch1 | -2.15 (active)
GGACAUGAAAGAAACGGUGTT against Bbc3 | -0.282
GCCCAAUAAAAUUGAAGGGTT against Pmis2 | -0.163
GGCUCAGUGAGUUUCAGAATT against Snx25 | 3.66 (active)
GAUGUACGAUCUGGUGGUGTT against Exosc6 | 2.73 (active)
GGUGAAGCAAAACGGAGGATT against H2-M10.1 | 0.512
ACUUCACCAUGGUACCCGGTT against Tspo | 1.06
GGACAAAAUUAGACCUUUGTT against Arf2 | 0.47

Sequence | z-score
GGAGAACGUGGUACAAAGUTT against Sncg | -1.27
GCACGGAUUAAUGUGAUGATT against Ilk | 0.406
GGUACCUUCAUCUUGGUGGTT against Olfr699 | -0.017
GGAUAUCCAAGUAAGGUGUTT against Mrpl9 | -0.504
GGAUAAAGGAAUCUGAUCUTT against Unc80 | -2.58 (active)
GGAACAAGUGUCUGACAGUTT against Emc3 | 1.82
GGUGGACUUCAUGUAGAUUTT against Eif3m | -1.07
GGAAAGAGCCAUCCUUUGATT against Gnmt | -0.186
GGAGCACUUAGAAAUGUCCTT against Olfr342 | -0.174
GCAAUGGACUGACAUGUCATT against Csdc2 | -0.339
GGAACAGUUACUUGAGAGUTT against Zfp786 | 0.759
GGCAAAGUAUAAAGAAGUATT against Gkap1 | 2.23 (active)
GGUGGACAAGUUCAAAGCCTT against Atg4d | -1.56
GGGCAUGAAAGAAUUCUUATT against D130040H23Rik | -2.83 (active)
GAGGGCCAUCUCUGACAUGTT against Avp | 0.369
GGCAGUAGCCUUGUCUGUCTT against Prrx2 | -1.42
GGGAAGAUCUUCAGGAAAATT against Cbr3 | 1.1
GGUUGGAGAUCUCAUCUAUTT against Exosc3 | 0.699
GGAAUUGGUUCAGAAAUAUTT against Rtn4 | 3.09 (active)
